Source: PubChem BioAssay AID2360 (The Scripps Research Institute Molecular Screening Center, 2010)
In all, about 1,900 compounds went through this assay and about 85 (4%) were called active. This excerpt belongs to a sample that is enriched for actives. Unmarked numbers belong to inactive results.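 How the source made its calls: active means mean PP5 inhibition over triplicate wells above about 9.5% taken from the earlier PP1 screen (limit read from the data); inactive means the rest.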

Molecular target: Serine/threonine-protein phosphatase 5 (Homo sapiens) (UniProt P53041)
Sequence (P53041 whole entry, looked up): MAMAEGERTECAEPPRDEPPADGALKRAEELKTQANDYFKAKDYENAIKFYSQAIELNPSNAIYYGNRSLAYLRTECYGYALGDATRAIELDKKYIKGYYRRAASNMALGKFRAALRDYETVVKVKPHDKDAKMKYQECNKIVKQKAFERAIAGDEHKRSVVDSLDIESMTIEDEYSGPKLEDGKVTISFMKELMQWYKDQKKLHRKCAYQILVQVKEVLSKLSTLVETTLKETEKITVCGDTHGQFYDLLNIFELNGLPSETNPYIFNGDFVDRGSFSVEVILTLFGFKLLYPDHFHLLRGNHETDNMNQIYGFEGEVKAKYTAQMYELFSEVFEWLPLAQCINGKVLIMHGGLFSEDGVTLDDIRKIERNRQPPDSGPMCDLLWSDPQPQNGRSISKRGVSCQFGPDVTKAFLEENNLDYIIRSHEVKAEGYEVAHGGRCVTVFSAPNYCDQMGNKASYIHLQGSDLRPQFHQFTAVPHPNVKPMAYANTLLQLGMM
Assay: PP5 phosphatase inhibition by PP1 hits, confirmation, counter-screen for PP1 inhibitor project, biochemical, fluorescence, triplicate (AID 2360)
Conditions: purified PP5c, OMFP fluorescence; at 6.7 µM; active compounds read high

Structure (SMILES)	inhibition
O=C(O)c1ccccc1NC(=O)C1C2CCC(O2)C1C(=O)O (stereo not drawn)	17.6% (active)
CCOP(=O)(OCC)C(O)c1ccc(OC)cc1OC (stereo not drawn)	-3.76%
O=c1[nH]c(CN2CC=C(c3ccccc3)CC2)nc2scc(-c3cccs3)c12	-3.01%
